Source: PubChem BioAssay (NCI)
This is part of a sample that, as a whole, favours compounds with a hit. Of some 83,000 tested, about 20% had one in any assay.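 96-well plates, one dose, 48 hours. Percent growth reported; active if below 10.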 Calls of active or inactive are those of the source.

Assays:
Assay in all cases: NCI-60 one-dose screen, 48 h (100 = growth as untreated, 0 = no growth, -100 = all killed)
Conditions in all cases: 10 µM unless noted
[1] = test system: NCI-H23 lung
[2] = test system: NCI-H226 lung
[3] = test system: NCI-H322M lung
[4] = test system: HOP-62 NSCLC
[5] = test system: NCI-H460 lung
[6] = test system: HOP-92 NSCLC
[7] = test system: NCI-H522 lung
[8] = test system: A549/ATCC NSCLC
[9] = test system: 786-0 renal
[10] = test system: COLO 205 colon
[11] = test system: DU-145 prostate
[12] = test system: K-562 leukemia
[13] = test system: MALME-3M melanoma
[14] = test system: MDA-MB-231 breast
[15] = test system: RXF 393 renal
[16] = test system: SF-268 CNS
[17] = test system: SF-295 CNS
[18] = test system: SF-539 CNS
[19] = test system: UACC-257 melanoma
[20] = test system: M14 melanoma

Measured: growth

Nc1ncnc(Nc2ccc(C(F)(F)F)cc2)n1
inactive: [1] 100% | [2] 103% | [3] 102% | [4] 103% | [5] 106% | [6] 76.7% | [7] 98.5% | [8] 93.6% | [9] 97.7% | [10] 108% | [11] 107% | [12] 98.9% | [13] 105% | [14] 102% | [15] 113% | [16] 101% | [17] 101% | [18] 107% | [19] 95.5% | [20] 103%

O=C(CCCl)OCCOc1ccccc1
inactive: [1] 96.2% | [2] 104% | [3] 97% | [4] 105% | [5] 104% | [6] 86.7% | [7] 98.2% | [8] 102% | [9] 99.4% | [10] 103% | [11] 101% | [12] 93.2% | [13] 97.7% | [14] 111% | [15] 112% | [16] 94.6% | [17] 105% | [18] 95.8% | [19] 110% | [20] 102%

Cc1ccc(OC(=O)c2ccccc2)cc1
inactive: [1] 114% | [2] 100% | [3] 123% | [4] 97.7% | [5] 106% | [6] 130% | [7] 91.8% | [8] 98.7% | [9] 112% | [10] 96.1% | [11] 114% | [12] 101% | [13] 123% | [14] 126% | [15] 107% | [16] 108% | [17] 117% | [18] 106% | [19] 94.3% | [20] 113%

CCOC(=O)C(=O)CC(=O)c1ccccc1
inactive: [1] 95.4% | [2] 86.6% | [3] 94.5% | [4] 94.9% | [6] 79.6% | [7] 98.8% | [8] 96.5% | [9] 103% | [10] 100% | [11] 102% | [12] 118% | [13] 100% | [14] 92.9% | [15] 103% | [16] 96.7% | [17] 104% | [18] 100% | [19] 101% | [20] 97.1%
active: [5] -12.5%

CCCCOC(=O)c1ccccc1O
inactive: [1] 108% | [2] 105% | [3] 112% | [4] 110% | [5] 113% | [6] 111% | [7] 125% | [8] 113% | [9] 109% | [10] 115% | [11] 120% | [12] 131% | [13] 104% | [14] 104% | [15] 161% | [16] 117% | [17] 110% | [18] 106% | [19] 99.4% | [20] 117%

Clc1cccc(Cl)c1CSc1nc2ccccc2n2cccc12
inactive: [1] 90.6% | [2] 99.1% | [3] 71.8% | [4] 101% | [5] 105% | [6] 94% | [7] 68.3% | [8] 95.4% | [9] 96.9% | [10] 91.2% | [11] 92.8% | [12] 89% | [13] 91.4% | [14] 98.2% | [15] 97.6% | [16] 96.9% | [17] 98% | [18] 102% | [19] 95.6% | [20] 94.1%

O=C(O)c1cccc(-n2ncc(Cl)c(Cl)c2=O)c1
inactive: [1] 107% | [2] 101% | [3] 117% | [4] 100% | [5] 101% | [6] 112% | [7] 36% | [8] 102% | [9] 109% | [10] 117% | [11] 114% | [12] 109% | [13] 106% | [14] 103% | [15] 118% | [16] 108% | [17] 102% | [18] 101% | [19] 89.2% | [20] 101%

CCOc1ccccc1NC(=O)CCl
inactive: [1] 71.4% | [2] 86.3% | [3] 107% | [4] 99.8% | [5] 97.3% | [6] 103% | [7] 56.1% | [8] 100% | [9] 108% | [10] 104% | [11] 105% | [12] 86.8% | [13] 92.2% | [14] 83.8% | [15] 93.9% | [16] 91.7% | [17] 87.4% | [18] 114% | [19] 102% | [20] 79.1%
